Screens deposited in PubChem BioAssay by National Center for Advancing Translational Sciences (NCATS).
Compounds with a hit are over-represented: about 3.4% of the library has one in this group of screens.
VDR inh = inhibitors of human vitamin D receptor. hit rate 0.93% among 400,000. VDR-SRC2-3 peptide fluorescence polarization, 2 h. AID 504847. Potency, µM, most hits filed as inhibitors. P11473
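Signal is fluorescence polarization, reporting how far test compounds block the interaction of VDR with the SRC2-3 coregulator peptide after a 2 h room-temperature incubation.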
GCN5L2 inh = blocks human GCN5L2 histone acetyltransferase. Potency, µM (highest dose often 58.9 µM), usual class: inhibitors. hit rate 0.21% among 390,000. Q92830. GCN5L2 HAT assay, ThioGlo1 CoA-SH fluorescence
Target sequence (Q92830 whole entry, looked up): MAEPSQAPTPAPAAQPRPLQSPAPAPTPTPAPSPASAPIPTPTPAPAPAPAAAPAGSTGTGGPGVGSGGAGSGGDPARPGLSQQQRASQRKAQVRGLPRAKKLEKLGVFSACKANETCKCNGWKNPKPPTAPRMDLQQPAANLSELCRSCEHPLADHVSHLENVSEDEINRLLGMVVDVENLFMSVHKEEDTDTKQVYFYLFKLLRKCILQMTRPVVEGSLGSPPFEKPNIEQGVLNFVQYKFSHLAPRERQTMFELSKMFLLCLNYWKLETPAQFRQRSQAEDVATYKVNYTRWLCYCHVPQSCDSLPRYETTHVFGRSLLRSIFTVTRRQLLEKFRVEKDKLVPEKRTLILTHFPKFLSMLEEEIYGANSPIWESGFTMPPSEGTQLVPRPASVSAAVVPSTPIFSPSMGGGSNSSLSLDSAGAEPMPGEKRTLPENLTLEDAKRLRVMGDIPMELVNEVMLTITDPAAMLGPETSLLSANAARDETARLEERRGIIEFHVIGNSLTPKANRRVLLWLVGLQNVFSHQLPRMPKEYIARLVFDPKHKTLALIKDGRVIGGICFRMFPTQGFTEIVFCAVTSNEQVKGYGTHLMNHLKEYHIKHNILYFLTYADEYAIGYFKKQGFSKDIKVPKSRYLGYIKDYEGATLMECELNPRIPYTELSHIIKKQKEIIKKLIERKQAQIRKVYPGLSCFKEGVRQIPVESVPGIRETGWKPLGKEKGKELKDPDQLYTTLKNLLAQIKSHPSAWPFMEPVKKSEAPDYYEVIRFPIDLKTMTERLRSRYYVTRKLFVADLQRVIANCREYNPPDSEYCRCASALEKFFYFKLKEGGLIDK
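qHTS, 1536-well. 20nM enzyme, pH 7.5 HEPES/EDTA/Tween-20 buffer; 15 min compound preinc., RT. Start: 75uM H3(1-25), 70uM AcCoA, 50uM ThioGlo1. Read Ex340/Em540 at t=0 (autofluorescence flag) and t=20 min.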
PKM2 act = PKM2 (human) enzyme activation; P14618; purified PKM2, Kinase-Glo ATP luminescence, activation; response scale: 0% is enzyme alone, no compound; Potency, µM (top dose mostly 57.5 µM), hits mostly activators; hit rate 0.34% among 260,000; note: nearly all actives have a fitted effect of over 55% in size
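ATP formation by purified human PK-M2, quantified via coupled luciferase luminescence after 1 h at room temperature with 0.1 mM ADP and 0.5 mM PEP final.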
PLK1 PBD inh = inhibitors of human PLK1 polo-box domain binding. hit rate 2.8% among 360,000. Plk1 PBD binding of FITC phosphopeptide, fluorescence polarization. Potency, µM, usual class: inhibitors; note: series mostly up to about 57 µM; nearly all actives have a fitted effect of over 65% in size
Mito fusion yeast = mitochondrial division inhibition or fusion activation; Potency, µM (doses to about 46.1 µM), usual class: activators; S. cerevisiae fusion-defective mutant growth rescue, CellTiterGlo 48 h; hit rate 0.23% among 320,000; note: nearly all actives have a fitted effect of over 45% in size
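Luminescent cell viability in 1536-well qHTS format served as the measure of rescued growth in ts fusion-mutant S. cerevisiae cultured on non-fermentable YPEG for 48 hours at 37C.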
GLS inhibitor = glutaminase GLS (human) inhibition; O94925; GLS enzymatic activity, qHTS titration; Potency, µM (top dose mostly 45.5 µM), actives largely listed as inhibitors; hit rate 0.21% among 410,000; AID 624170
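hKGA in 45 mM KH2PO4 pH 8.2, 0.02% Tween-20 with pin-transferred compounds; 1 mM L-glutamine (stock) plus glutamate oxidase/HRP/Amplex Red coupling added. Fluorescence read initially and after 30 min at RT.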
Of the large screens only hits and unclear results are named; the others gave an inactive call; ! = repeats disagree. Calls come from the whole dose curve; as a rule, active = well fitted curve in the direction sought with a large enough effect; inconclusive = small, poorly fitted or top-dose-only effect, or another doubt; inactive = no such curve, though single readings can be large; an effect the other way counts as inactive or inconclusive.

O=C(NCCO)c1nc(C(=O)c2ccccc2)c2ccccc2n1	none (no result: PKM2 act)
O=C(Nc1cc(S(=O)(=O)N2CCOCC2)ccc1N1CCCCC1)c1ccccc1	none (no result: PKM2 act)
Fc1ccc(Nc2nc3nonc3nc2Nc2cccc(C(F)(F)F)c2)cc1	none (no result: PKM2 act, PLK1 PBD inh, Mito fusion yeast)
CN(c1ccccc1C(=O)O)S(=O)(=O)c1ccc2[nH]c(=O)oc2c1	none (no result: PKM2 act, PLK1 PBD inh)
COc1cc(/C=C2/SC(=S)N(c3c(C)n(C)n(-c4ccccc4)c3=O)C2=O)ccc1O	none
O=C(CCc1nc2ccccc2c(=O)[nH]1)OCC(=O)N1CCc2ccccc21	none
O=C(COC(=O)c1cc(S(=O)(=O)N2CCCCC2)ccc1Cl)NC1CCCCC1	none (no result: VDR inh, GCN5L2 inh, PKM2 act, Mito fusion yeast)
COc1ccc(-c2nsc(SCC(=O)Nc3cc(C)on3)n2)cc1	VDR inh inconclusive, PKM2 act inconclusive, PLK1 PBD inh 9.47µM
CCC1CCc2nc3sc(C(=O)Nc4ccc(C)cc4C)c(N)c3cc2C1 (stereo not given)	none (no result: PKM2 act, PLK1 PBD inh, Mito fusion yeast)
c1ccc(-c2ccccc2OCCCN2CCOCC2)cc1	Mito fusion yeast 20µM
Cc1nc2c(ccc3nc(NC(=O)Cc4cccc5ccccc45)sc32)s1	Mito fusion yeast 11.2µM
O=C1C=C(NCc2ccccc2)c2ccccc2C1=O	VDR inh 2µM, PLK1 PBD inh inconclusive
COCCNC(=O)CSc1nc2nn(-c3ccccc3)c(=O)c-2c2n1CCCCC2	PLK1 PBD inh 24µM
NC1=NC(=O)C2(COC(c3cccnc3)OC2)S1 (stereo not given)	VDR inh inconclusive, PLK1 PBD inh 34µM (no result: PKM2 act)
CC1=C(c2ccc(NN=C(C#N)C#N)cc2)NNC(=O)C1	VDR inh 20µM (no result: PKM2 act, PLK1 PBD inh, Mito fusion yeast)
O=[N+]([O-])c1ccc(Oc2cccc(C(F)(F)F)c2)nc1	VDR inh inconclusive, PLK1 PBD inh 26.7µM
CC1CCc2c(sc(NC(=S)NC(=O)c3ccccc3)c2C#N)C1 (stereo not given)	PLK1 PBD inh 23.8µM
Cc1ccc(C)c(NC(=S)NNc2ccc(F)cc2F)c1	VDR inh 10µM, PLK1 PBD inh inconclusive (no result: PKM2 act)
CCC(C)(C)C1CCc2c(sc(NC(=O)c3ccccc3C(=O)O)c2C#N)C1 (stereo not given)	GCN5L2 inh inconclusive, PLK1 PBD inh 27µM
Cc1cc(CNC(=O)COC(=O)Cn2[nH]c(=O)c3ccccc3c2=O)cc(C)c1O	none (no result: PKM2 act)
Cc1nc(SCc2ccccc2)c2ccsc2n1	VDR inh inconclusive, PKM2 act 15.8µM
CC1(C)Cc2[nH]c(=S)c(C#N)cc2CO1	VDR inh inconclusive, GCN5L2 inh inconclusive, PLK1 PBD inh 17µM
Nc1nc(SCC(=O)N2N=C(c3ccc(Cl)cc3)CC2c2ccco2)n[nH]1 (stereo not given)	none
CC(=O)c1ccc(S(=O)(=O)Nc2ccc(-c3cn4c(n3)SCC4)cc2)cc1	PKM2 act inconclusive
S=c1[nH]nc(-c2n[nH]c3c2CCC3)n1/N=C/C=C/c1ccccc1	PLK1 PBD inh inconclusive, GLS inhibitor inconclusive
Oc1c(CN2CCOCC2)ccc2ccccc12	VDR inh inconclusive, PLK1 PBD inh 24µM
CO/N=C\CC(=O)Nc1ccc(Cl)cc1Cl	VDR inh inconclusive, PLK1 PBD inh 21µM, GLS inhibitor inconclusive
CN1CCN(C(=O)CCN2C(=O)/C(=C\c3ccc(Cl)cc3Cl)SC2=S)CC1	PLK1 PBD inh 42.3µM
CCN(c1ncnc2c1c(-c1ccccc1)cn2-c1ccccc1)C1CCCCC1	none (no result: PKM2 act, PLK1 PBD inh, Mito fusion yeast)
COc1ccc2noc3c2c1C(=O)c1ccccc1-3	VDR inh inconclusive, PLK1 PBD inh 0.38µM (no result: GCN5L2 inh, PKM2 act, Mito fusion yeast)
COc1ccc(C2Nc3ccccc3C(=O)N2Cc2ccccc2)cc1COc1ccccc1F (stereo not given)	none (no result: GCN5L2 inh, PKM2 act, PLK1 PBD inh, Mito fusion yeast, GLS inhibitor)
Cc1c(CC(=O)N[C@H](C(=O)O)C(C)C)c(=O)oc2cc3c(cc12)CCC(C)(C)O3	VDR inh inconclusive, PLK1 PBD inh 21.2µM (no result: PKM2 act)
O=c1c(O)cccc2cc(O)c(O)c(O)c12	VDR inh 20µM!, GCN5L2 inh inconclusive, PKM2 act inconclusive, PLK1 PBD inh 8.44µM, GLS inhibitor 1.58µM
CC1Cc2ccccc2N1C(=O)COC(=O)CCc1nc2ccccc2c(=O)[nH]1 (stereo not given)	VDR inh inconclusive, PLK1 PBD inh 4.23µM, GLS inhibitor inconclusive
C=CCn1c(SCC#N)nc2cc(Cl)ccc2c1=O	none (no result: GCN5L2 inh, PKM2 act, PLK1 PBD inh, Mito fusion yeast, GLS inhibitor)
S=c1nc(-c2cc(Cl)ccc2Cl)[nH][nH]1	VDR inh inconclusive, GCN5L2 inh 3.5µM, PLK1 PBD inh 15µM
CS(=O)(=O)c1ccc(Sc2nc3ccccc3s2)c([N+](=O)[O-])c1	none
Cc1cc(C)c(C(=O)CSc2nnc(N)s2)c(C)c1	none
CCOC(=O)N1CCN(C(=O)c2[nH]c(C(F)(F)F)nc2-c2ccccc2)CC1	none (no result: VDR inh, GCN5L2 inh, PKM2 act, Mito fusion yeast)
CCc1ccc(CNC(=O)C2CCCN(c3nn4c(=O)cc(C)nc4s3)C2)cc1 (stereo not given)	none
C[C@H]1Cc2c(COc3ccccc3)nc3c(c2CO1)CN(C(=O)c1cccnc1)CC3	none (no result: VDR inh, GCN5L2 inh, PLK1 PBD inh, Mito fusion yeast, GLS inhibitor)
CC1=C(c2ccccc2)[N+](=O)C2(CCCC2)N1[O-]	none
CC(=O)NC1=C(N(C)C2CCS(=O)(=O)C2)C(=O)c2ccccc2C1=O (stereo not given)	none
